Experimental data as given in PubChem BioAssay AID624330 (Southern Research Specialized Biocontainment Screening …, 2012).
About 2,100 (0.62%) of roughly 340,000 compounds were called active.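 The calls were made as follows: active = first-screen hits whose inhibition reached a set limit at any dose in the follow-up dose series; inconclusive = inhibition above the set first-screen limit but never retested; inactive = the rest.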 The list is a sample of the results. Measured potencies and affinities stand elsewhere.

What follows are compounds tested against Rac GTPase-activating protein 1 (Homo sapiens) (UniProt Q9H0H5) (assay: blockers of MgcRacGAP-driven Rac1 GTP hydrolysis – biochemical, ADP Hunter fluorescence, primary and confirmatory, confirmation (AID 624330;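 also: fluorescence reports GDP produced by GAP-driven GTP hydrolysis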)). Conditions: MgcRacGAP-stimulated Rac1 GTP hydrolysis, at 30 µM, active compounds read high, GST-tagged Rac1 F28L mutant substrate.
Rac GTPase-activating protein 1 (Homo sapiens), sequence (Q9H0H5 whole entry, looked up): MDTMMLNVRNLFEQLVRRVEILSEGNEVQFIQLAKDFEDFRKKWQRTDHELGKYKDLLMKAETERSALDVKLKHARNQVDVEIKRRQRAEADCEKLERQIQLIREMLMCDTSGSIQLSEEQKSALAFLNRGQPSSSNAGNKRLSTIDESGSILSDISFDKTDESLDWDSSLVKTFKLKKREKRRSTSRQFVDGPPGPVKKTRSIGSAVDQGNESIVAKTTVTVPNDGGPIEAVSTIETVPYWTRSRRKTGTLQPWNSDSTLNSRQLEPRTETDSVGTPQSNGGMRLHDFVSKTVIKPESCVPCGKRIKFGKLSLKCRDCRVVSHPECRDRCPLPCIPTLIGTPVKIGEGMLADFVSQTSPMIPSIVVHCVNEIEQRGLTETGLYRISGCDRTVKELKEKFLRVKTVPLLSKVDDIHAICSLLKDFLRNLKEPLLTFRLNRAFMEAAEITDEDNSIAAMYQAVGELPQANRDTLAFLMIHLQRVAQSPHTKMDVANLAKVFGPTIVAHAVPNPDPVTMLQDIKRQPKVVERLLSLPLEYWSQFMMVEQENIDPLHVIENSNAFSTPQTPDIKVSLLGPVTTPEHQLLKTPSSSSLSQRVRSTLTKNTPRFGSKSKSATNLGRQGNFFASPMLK

inhibition, inactive:
CC(C)(C)NC(=O)C(c1ccc(-c2ccccc2)cc1)N(C[C@H]1CC[C@@H]([C@@H]2CC[C@H](CO)O2)O1)C(=O)c1ccccc1F (some centres undefined) 3.69%
O=C(O)Cn1nc(-c2ccccc2)ccc1=O -3.67%
CCN(CC)CCOC(=O)c1ccc(N/C=C(/C#N)c2nc(-c3cc4ccccc4oc3=O)cs2)cc1 26.6%
Cc1ccc(-c2csc(/C(C#N)=C/Nc3ccc4c(c3)OCCO4)n2)cc1 16.1%
COc1ccc(-c2csc(/C(C#N)=C/Nc3ccc4c(c3)OCCO4)n2)cc1 2.83%
CCN(CC)CCOC(=O)c1ccc(N/C=C(/C#N)c2nc(-c3ccc(OC)cc3)cs2)cc1 10.3%
c1ccc(-c2ncc(CSc3nncn3-c3ccccc3)s2)cc1 1.96%
Cn1cc(SCC(=O)Nc2ccc3c(c2)OCO3)c2ccccc21 5.29%
O=C(NCc1ccccc1Cl)c1ccccc1CCc1ccccc1 6.88%
Cc1ccc(NC(=O)C2=CC=CN3CCS(=O)(=O)N=C23)cc1 2.18%
CCc1ccc(NC(=O)C2=CC=CN3CCS(=O)(=O)N=C23)cc1 7.78%
CN(C)C(=O)CCc1nc2sc3c(c2c(=O)[nH]1)CCCC3 18%
NC(=O)Cn1cc(/C=N\NS(=O)(=O)c2ccc(Cl)cc2)c2ccccc21 20%
COC(=O)c1ccc(NC(=S)N2CCN(Cc3ccc(Cl)cc3)CC2)cc1 -0.55%
CSC1=NSC2=NC(=O)/C(=C/c3coc4ccc(O)cc4c3=O)C(=N)N12 14.1%
CN1C(=O)/C(=C/c2coc3ccc(O)cc3c2=O)SC1=S 11.2%
O=C1NC(=S)S/C1=C\c1coc2ccc(O)cc2c1=O 7.3%
O=C1NN(c2ccccc2)C(=O)/C1=C\c1coc2ccc(O)cc2c1=O 23.8%
COc1ccc(CCNC(=O)c2cccc(S(=O)(=O)N3CCCCC3)c2)cc1 8.12%
C[C@H]1CN([C@@H](C)CO)C(=O)c2cccc(NC(=O)Nc3ccc(F)cc3)c2O[C@@H]1CN(C)Cc1ccc(C(=O)O)cc1 2.98%
O=C(NCc1ccccn1)C1Nc2ccc(C(F)(F)F)cc2C2C=CCC12 (centres undefined) 24.7%
O=c1cc(CNc2cc(Cl)ccc2Cl)nc2sccn12 2.5%
CCN(CC)C(=O)C(Sc1nnnn1-c1ccc(O)cc1)c1ccccc1 (centres undefined) 3.92%
Cc1c(Br)cnn1C(C)C(=O)N1CCN(c2ccc(F)cc2)CC1 (centres undefined) 3.49%
COc1cc(/C=C/C(=O)OCC(=O)Nc2ccc([N+](=O)[O-])cc2)ccc1O 4.8%
O=C(/C=C/c1cccc(Cl)c1)OCc1cn2cc(Cl)ccc2n1 11.7%
COc1cc(/C=C/C(=O)OCC(=O)Nc2cc(C)c(C)cc2[N+](=O)[O-])ccc1O 9.32%
COc1cc(NC(=O)COC(=O)/C=C/c2ccc(OC)c(OC)c2)cc(OC)c1 -0.81%
COc1cc(/C=C/C(=O)OCC(=O)Nc2ccc(Cl)cn2)ccc1O 21.2%
COc1cccc(/C=C/C(=O)NCc2cn3cc(Cl)ccc3n2)c1 2.4%
O=C(COC(=O)/C=C/c1cccc(F)c1)Nc1ccccc1 -19.5%
COc1cc(/C=C/C(=O)OCC(=O)Nc2ccccc2Sc2ccc(Cl)cc2)ccc1O 16.7%
CCOc1cc(CNCC2CCCO2)cc(Br)c1OCC(N)=O (centres undefined) 3.03%
CCn1ncc(CN2CCN(C(=O)Nc3ccccc3C(=O)OC)CC2)c1C 6.62%
O=C(Cn1ncn2c(cc3ccccc32)c1=O)NCCCc1ccccc1 1.38%
CC(C)(C)NC(=O)CN1C(=O)/C(=C/c2ccccc2)SC1=S 9.16%
CCC(Cc1ccccc1)NC(=O)CCc1ccccc1 (centres undefined) 7.57%
O=C(OCN1C(=O)C(=O)c2ccccc21)c1ccc(Cl)cc1 7.35%
CCCCn1c(N)c(N(Cc2ccccc2OC)C(=O)COc2ccc(F)cc2Cl)c(=O)[nH]c1=O 4.08%
CCOC(=O)C1=C(COC(=O)/C=C/c2ccc(OC)c(OC)c2)NC(=O)NC1C (centres undefined) -0.71%
CCOC(=O)C1=C(COC(=O)/C=C/c2ccc(OCC)c(OC)c2)NC(=O)NC1C (centres undefined) 9.47%
COc1ccc(-c2cc(C3CCN(Cc4cccc(C(F)(F)F)c4)CC3)[nH]n2)cc1 9.81%
CC(C)c1ccc2nc(NC(=O)C3CC3)sc2c1 9.94%
COc1ccccc1NC(=O)c1ccccc1S(=O)(=O)c1ccc([N+](=O)[O-])cc1 11.4%
c1ccc(Nc2ccccn2)cc1 1.32%
c1ccc(Nc2cccc(Nc3ccccc3)n2)cc1 16.6%
Cc1ccc(NC(=O)CSc2ccc3c(c2)OCCO3)c(O)c1 8.94%
CC(=O)c1ccc(N2CCN(C(=O)COc3ccc4c(c3)CCC4)CC2)cc1 5.57%
O=C(O)c1ccc2c(c1)S(=O)(=O)c1cc(N3CCN(c4cnccn4)CC3)ccc1C2=O 13.8%
O=C(Cn1[nH]c(=O)c2ccccc2c1=O)NC1CCN(Cc2ccccc2)CC1 5.55%
COc1cc(C)c(-c2cc(C(=O)O)c(C)o2)cc1C(C)C 8.02%
COc1cc(C)c(S(=O)(=O)N2CCCC2)cc1C(C)C 3.94%
Nc1ccc2c(c1)[nH]c(=O)c1ccccc12 21.4%
Nc1ccc2c(=O)[nH][nH]c(=O)c2c1 3.77%
C[C@H](CO)N1C[C@H](C)[C@@H](CN(C)S(=O)(=O)c2cccs2)Oc2ccc(NC(=O)NC3CCCCC3)cc2C1=O 3.35%
Cn1ccnc1Sc1nc2c(c(=O)n(C)c(=O)n2C)n1C 1.94%
COc1cc(C(=O)Nc2cccc(S(=O)(=O)N3CCCC3)c2)c([N+](=O)[O-])cc1OC 4.7%
Cn1c(=S)[nH]c2ccccc21 11.4%
S=c1[nH]nc2nnc3ccccc3n12 17.6%
COc1cc(NC(=O)c2cccc(F)c2)cc(OC)c1OC 8.45%
C=CCn1c2ccccc2c2n[nH]c(=S)nc21 3.05%
COCCNC(=O)c1c[nH]c2ccc(S(=O)(=O)N3CCC4(CC3)OCCO4)cc2c1=O 10.7%
N#Cc1ccccc1N=C1CCCN1Cc1ccccc1 16.7%
Cc1ccc(N=C2CCCCCN2C)c(C#N)c1 3.58%
CCc1ccc(OCC(O)Cn2c(N3CCCCC3)nc3c2c(=O)[nH]c(=O)n3C)cc1 (centres undefined) -4.27%
O=C(Nc1ccccc1Cl)OCC#CCOC(=O)Nc1ccccc1Cl 11%
O=C(Nc1ccccc1Cl)Oc1ccc(Cl)cc1Cl 9.61%
C[C@@H]1CN([C@@H](C)CO)C(=O)CCCn2nncc2CO[C@H]1CN(C)C(=O)Nc1ccc(N2CCCCC2)cc1 11.5%
O=C(CCN1C(=O)/C(=C/c2ccccc2Cl)SC1=S)NN1CCOCC1 4.7%
Cn1nccc1NC(=O)Nc1cccc(Cl)c1Cl 2.52%
CC(C)(C)c1nnc(N/N=C/c2ccccc2)n(N)c1=O 8.65%
CC(C)(C)c1nnc(N/N=C/c2ccc(Br)cc2)n(N)c1=O 9.58%
CCOc1ccc(NC(=O)CN(C)C(=O)c2cn(-c3ccc(F)cc3)nc2-c2cccc(OC)c2)cc1OCC 0.09%
CC(OC(=O)/C=C/c1ccccc1)C(=O)Nc1ccc2c(c1)OCCO2 (centres undefined) 9.16%
O=C(NCCc1nc2ccccc2[nH]1)Nc1ccccc1 8.22%
COc1ccc(NC(=O)c2cc(OC)c(OC)c(OC)c2)cn1 7.64%
COc1ccc(NC(=O)c2cccc(Oc3ccccc3)c2)cn1 4.7%
NS(=O)(=O)c1cccc(NC(=O)c2cccc(-c3ccc(O)cc3)c2)c1 12.5%
COc1cccc(C(=O)Nc2cccc(NC(C)=O)c2)c1 10.6%
CCOc1ccc(N(C(C)C(=O)Nc2ccc(OC)cc2)S(C)(=O)=O)cc1 (centres undefined) 9.57%
Cc1ccc(NC(=O)COC(=O)c2cc(Cl)ccc2[N+](=O)[O-])cc1 9%
O=C(c1c(O)cc(O)cc1O)C1c2c(cc(O)c3c2O[C@H](c2ccc(O)cc2)[C@@H](O)C3)OC1c1ccc(O)cc1 (some centres undefined) 12.8%
O=C1c2c(O)cc(O)cc2O[C@H](c2ccc(O)c(O)c2)[C@H]1O 13.3%
COc1cc2c3c([nH]c2cc1F)C(=O)NCC3 9.04%
O=[N+]([O-])c1cccc(CSc2nc3ccccc3[nH]2)c1 3.52%
CCN(CC(=O)Nc1cc(Cl)ccc1C)C(=O)COc1ccccc1F -0.45%
Cc1ccc(N/N=C/c2ccc(N3CCOCC3)cc2)cc1C 24.2%
C(=N\n1cnnc1)/c1ccc(N2CCOCC2)cc1 8.48%
CCCOc1ccc(/C=N/Nc2ccccn2)cc1OC 13.1%
Brc1ccc(/C=N/Nc2ccccn2)cc1 10.9%
C=CCOc1ccc(/C=N/Nc2ccccn2)cc1OC 9.55%
COc1cc(/C=N/Nc2ccccn2)ccc1OCC(C)C 1.63%
Clc1ccc(/C=N/Nc2ccccn2)cc1 11.1%
CCOc1ccc(/C=N/Nc2ccccn2)cc1OC 6.25%
